Test results taken from PubChem BioAssay AID2132 (NMMLSC, 2009).
Unmarked numbers belong to inactive results.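 The calls were made as follows: active = inhibition above 20%; inactive = the rest.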 Peptide text beside a SMILES is read from it. * marks the point of attachment. Cbz = O=C(OCc1ccccc1)*

Test: inhibition of 26S proteasome fluorogenic peptide cleavage, counter-screen for 26S proteasome disassembly project, biochemical, fluorogenic peptides, secondary (AID 2132)
Settings: yeast 26S proteasome, fluorogenic peptide cleavage rate; with Ac-RLR-amc; at 100 µM; active compounds read high

With CC(=O)N1C(=O)C(=C2C=C(C)OC(C)=C2)c2ccccc21 the inhibition was 20%.

In the case of CC(C)C[C@@H](C=O)NC(=O)[C@H](CC(C)C)NC(=O)[C@H](CC(C)C)NC(=O)OCc1ccccc1 (Cbz-Leu-Leu-Leu-aldehyde), the inhibition is reported as 5%.
